Results reported in the supplement of paper PMC6555819.

What was measured:
Experiment in all cases: PBM binding z-score (relative to random genomic background probes); higher = stronger binding; sequences stand for … in GC…GCGATTGACAGCGTAGAATGAAGG
[1] = tested on: FXR:RXRa (NR concentration 270 nM, RXRa partner concentration 90 nM)
How it was run: (§1)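 For binding z-scores, the reference was random background probes on custom Agilent 4×180K protein-binding microarrays. These arrays were incubated 1 h with ligand-free nuclear receptor dimers in PBS pH 7.4, 2% milk, 0.02% Triton X-100, 1 mM DTT, 0.2 mg/mL BSA and 0.4 mg/ml salmon testes DNA. Fluorescence was scanned after antibody detection of each partner (one per run) and regression-normalized.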

[2] = tested on: LXRa:RXRa (NR concentration 270 nM, RXRa partner concentration 90 nM)
How it was run: as §1

[3] = tested on: LXRa homodimer (NR concentration 270 nM)
How it was run: as §1

[4] = tested on: LXRb:RXRa (NR concentration 270 nM, RXRa partner concentration 90 nM)
How it was run: as §1

[5] = tested on: LXRb homodimer (NR concentration 270 nM)
How it was run: as §1

[6] = tested on: PPARa:RXRa (NR concentration 270 nM, RXRa partner concentration 90 nM)
How it was run: as §1

[7] = tested on: PPARg:RXRa (NR concentration 180 nM, RXRa partner concentration 90 nM)
How it was run: as §1

[8] = tested on: PPARg:RXRa 270nM:90nM, anti-RXR (NR concentration 270 nM, RXRa partner concentration 90 nM)
How it was run: as §1

[9] = tested on: PPARg:RXRa 30nM:10nM, anti-RXR (NR concentration 30 nM, RXRa partner concentration 10 nM)
How it was run: as §1

[10] = tested on: PPARg:RXRa 90nM:30nM, anti-RXR (NR concentration 90 nM, RXRa partner concentration 30 nM)
How it was run: as §1

[11] = tested on: PPARg:RXRa DBDmut IVT, anti-RXR (DBD mutation: RXRa K156A/R161A, NR concentration 270 nM, RXRa partner concentration 90 nM)
How it was run: as §1

[12] = tested on: PPARg:RXRa IVT, anti-PPARg (NR concentration 270 nM, RXRa partner concentration 90 nM)
How it was run: as §1

[13] = tested on: PPARg DBDmut:RXRa IVT, anti-PPARg (DBD mutation: PPARg1 K132A/R137A, NR concentration 270 nM, RXRa partner concentration 90 nM)
How it was run: as §1

[14] = tested on: PPARg DBDmut IVT, anti-PPARg (DBD mutation: PPARg1 K132A/R137A, NR concentration 270 nM)
How it was run: as §1

[15] = tested on: PPARg homodimer (NR concentration 180 nM)
How it was run: as §1

[16] = tested on: PXR:RXRa (NR concentration 270 nM, RXRa partner concentration 90 nM)
How it was run: as §1

[17] = tested on: PXR homodimer (NR concentration 270 nM)
How it was run: as §1

[18] = tested on: RARa:RXR (NR concentration 270 nM, RXRa partner concentration 90 nM)
How it was run: as §1

[19] = tested on: RARa homodimer (NR concentration 270 nM)
How it was run: as §1

[20] = tested on: RARb:RXRa (NR concentration 270 nM, RXRa partner concentration 90 nM)
How it was run: as §1

Sequence	PBM binding z-score [1]	PBM binding z-score [2]	PBM binding z-score [3]	PBM binding z-score [4]	PBM binding z-score [5]	PBM binding z-score [6]	PBM binding z-score [7]	PBM binding z-score [8]	PBM binding z-score [9]	PBM binding z-score [10]	PBM binding z-score [11]	PBM binding z-score [12]	PBM binding z-score [13]	PBM binding z-score [14]	PBM binding z-score [15]	PBM binding z-score [16]	PBM binding z-score [17]	PBM binding z-score [18]	PBM binding z-score [19]	PBM binding z-score [20]
ATCGCTAGGTAAAGTTCAGTGAAAGATCGATAGA	0.349	1.22	0.609	0.692	-0.361	1.81	1.85	3.26	1.49	2.75	-0.192	0.414	-0.0288	-0.241	0.606	1.42	1.26	0.812	-0.216	2.37
ATCTCTAGGTCAAGTTCAGTGAAAGATCGATAGA	5.11	5.65	4.79	3.98	3.26	4.74	5.82	5.4	2.79	4.77	6.76	6.5	2.13	1.61	2.41	3.45	2.13	3.16	1.74	4.55
ACAGACAGGTGATGAAGGTAACACAGGCTATCAT	0.124	0.0165	-0.085	0.319	-0.129	0.346	1.05	0.295	0.205	0.465	0.127	0.744	0.824	0.414	0.26	-0.00388	0.386	0.0316	0.746	0.493
CCTTACGGGTCACTCCAGGTTAAAGCATCGGAGT	5.18	7.96	2.58	5.93	0.173	4.59	3.59	4.06	1.02	2.86	2.31	3.73	-0.0185	-0.224	2.3	5.3	0.114	4.1	0.271	3.67
AATACAGGGTCTCTAGGCCAGAGTAGGTACGAAT	-0.207	-0.38	-0.356	-0.392	-0.462	-0.078	0.645	0.0123	-0.245	-0.282	0.633	1.69	-0.23	-0.134	0.115	-0.522	-0.459	-0.47	-0.399	0.389
TCATATAGGTAAAGGTGAAAGTTGAACGATATGA	1.54	1.75	0.158	1.89	-0.399	4.3	5.92	5.66	5.22	5.99	4	4.73	1.52	1.41	1.62	2.3	0.333	3.46	0.78	2.25
TCTCGGAGGACAAGAAGGTCAGAGCTTTCCAGAG	1.04	1.14	0.138	0.982	-0.842	1.9	0.179	1.35	2.52	1.71	1.27	0.839	-0.347	-1	0.686	1.71	1.64	1.69	0.0458	3.07
TCTCGGAGGACACGAAAGTCAGAGCTTTCCAGAG	0.434	-0.603	-0.708	-0.456	-1.24	0.0493	-0.000671	0.487	2.23	1.24	1.13	0.191	-0.706	-0.594	-0.882	-0.408	-0.694	-0.237	-0.903	1.28
GCGACTGGGTCAAAGCAGGTTACCATAAGGTTGG	3.12	3.67	-0.265	2.21	-0.807	4.27	4.75	4.75	2.08	3.49	5.8	6.15	0.18	0.407	1.75	3.55	-0.492	3.29	-0.492	3.19
TCTTGTAGATCAACAGGAGTTTAAGAAAGATCGA	-0.268	0.229	-0.339	-0.131	-0.759	0.604	0.0426	1.19	2.22	1.87	1.57	0.487	0.0985	0.197	-0.389	0.514	-0.0735	0.201	-0.584	0.0376
GATACAGGGTCAGCTAGAGGCCAGATTATGGAAA	4.25	2.85	-0.166	2.68	-0.373	4.42	3.59	3.18	0.899	1.88	0.866	2.23	0.547	-0.0092	1.91	3.24	-0.0885	4.03	0.518	4.12
TCTAGCAGGCCAGAGGGTCACGCAAGAGGTACGG	1.68	1.54	-0.618	1.93	-1.47	3.24	2.4	2.99	1.96	2.57	0.77	1.31	-0.82	-1.03	0.618	2.62	-0.51	3.55	-0.463	2.84
CCTGATAGGTCAATGGTCAGCTAAAGCAGCTCGC	5.01	3.98	0.776	2.92	0.415	4.48	4.56	4.96	2.53	4.35	3.36	3.31	-0.515	-0.301	2.74	2.07	0.0154	2.95	0.334	4.06
CCGACTGGGGCAAGGTTACGATAACGCACAGCCA	0.216	0.654	-0.354	0.677	-1.27	2.06	2.79	3.25	0.969	2.5	3.36	3.57	-0.0114	-0.572	0.143	0.367	-0.626	0.767	-0.286	1.66
